GALR2 ag = activates the human galanin receptor 2; 0.48% of 140,000 active; activation, % (concentration not given with the values); AID 803; O43603; GALR2-expressing cells, agonist activation read-out; in the data active means activation above about 5%, passing the limit was not always enough;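 further: 0% = vehicle buffer wells and 100% = reference agonist at full effect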
CD11b adhes enh = CD11b/CD18-fibrinogen binding enhancement; P05107+P11215; K562 CD11b/CD18 adhesion to fibrinogen, ATPlite luminescence; activation, % at 10 µM; 0.07% of 93,000 active; AID 1499;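 active means 10 µM primary screen giving 50% or more activity, confirmed by 40% or more on retest at that dose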
Target sequence (P05107 whole entry, looked up, other chains not shown): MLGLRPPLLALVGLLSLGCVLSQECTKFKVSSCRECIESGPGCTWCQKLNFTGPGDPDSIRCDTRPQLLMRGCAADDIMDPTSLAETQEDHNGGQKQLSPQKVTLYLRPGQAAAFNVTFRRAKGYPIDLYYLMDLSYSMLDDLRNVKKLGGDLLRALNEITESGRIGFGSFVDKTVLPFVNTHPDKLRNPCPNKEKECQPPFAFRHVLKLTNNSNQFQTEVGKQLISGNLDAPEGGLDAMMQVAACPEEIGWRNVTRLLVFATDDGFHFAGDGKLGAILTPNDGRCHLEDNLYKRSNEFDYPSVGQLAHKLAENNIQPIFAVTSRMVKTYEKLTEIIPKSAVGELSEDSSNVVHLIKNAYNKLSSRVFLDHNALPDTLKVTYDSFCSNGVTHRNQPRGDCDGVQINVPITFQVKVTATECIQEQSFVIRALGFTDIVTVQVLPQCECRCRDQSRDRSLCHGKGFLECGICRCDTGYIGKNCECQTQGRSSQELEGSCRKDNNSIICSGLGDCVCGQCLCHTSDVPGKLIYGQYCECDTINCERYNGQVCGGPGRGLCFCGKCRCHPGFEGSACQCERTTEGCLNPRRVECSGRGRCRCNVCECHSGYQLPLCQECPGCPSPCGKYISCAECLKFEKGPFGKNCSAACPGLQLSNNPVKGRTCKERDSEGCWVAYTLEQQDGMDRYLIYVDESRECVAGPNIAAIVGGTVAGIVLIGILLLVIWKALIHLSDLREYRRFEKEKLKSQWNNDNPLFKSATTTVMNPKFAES
S1P2 ag = activates the human S1P2 receptor. O95136. S1P2-expressing cell line, agonist reporter read-out. activation, % at 4.5 µM. 0.46% of 97,000 active; in the data active means activation above about 16%;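 further: 0% = vehicle low control and 100% = maximal reference agonist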
S1P2 antag = antagonists of human S1P2 receptor | O95136 | inhibition, % at 5 µM | cell-based S1P2 antagonist assay, inhibition at 5 uM | 0.21% of 97,000 active; in the data active means inhibition above about 45%;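 further: CRE beta-lactamase reporter cells expressing human S1P2 stimulated with S1P; 0% = agonist at EC80 alone and 100% = agonist plus reference antagonist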
GALR2 antag = blocks the human galanin receptor 2 | O43603 | GALR2-expressing cells, antagonist mode | inhibition, % at 4 µM | 0.39% of 140,000 active; in the data active means inhibition above about 27%;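 further: cells stimulated with galanin 1-16 at roughly its EC80; 0% = agonist challenge control and 100% = basal control without agonist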
Mac1 fbg inh = blocks human CD11b/CD18 adhesion to fibrinogen | K562 CD11b/CD18 adhesion to fibrinogen, ATPlite luminescence; Mn2+ added to activate the integrin | P05107+P11215 | inhibition, % at 10 µM | 0.54% of 93,000 active;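 active means primary inhibition of 50% or more at 10 µM, then 40% or more on retest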
Starred values were filed as active, the others as inactive; x = no result shown. A selection: hits, their analogues and other compounds. The true share with any hit is near 1.5%.

SMILES	GALR2 ag	CD11b adhes enh	S1P2 ag	S1P2 antag	GALR2 antag	Mac1 fbg inh
NC1=NC(=O)/C(=C/c2cn(Cc3ccccc3)c3ccccc23)S1	5.3*	x	x	x	3	x
C=CCC(Nc1ccccc1)C12C=CC(O1)C(C(=O)OC)=C2C(=O)OC (stereo unspecified)	0	x	-3	65*	8	x
Cc1cccc(-n2nc(C(=O)c3ccco3)cc(-c3nc4ccccc4[nH]3)c2=N)c1	0	x	x	x	10	x
CN(C)CCCNS(=O)(=O)c1ccc(N2CCC(c3ccc(Cl)cc3)=N2)cc1	132*	6	202*	-214	-2	52
Cc1csc(NC(=O)CSc2nnc(-c3cc(C)on3)o2)n1	-1	x	x	x	5	x
CCN(CC)c1ccc(/C=C(\C#N)C(=O)c2ccc(Br)cc2)cc1	0	x	x	x	-6	x
CCOc1ccc(Cn2c3ccc(OC)cc3c3nc4ccccc4nc32)cc1	-2	x	x	x	7	x
c1csc(CCNc2ncnc3sc4c(c23)CCC4)c1	x	-6	x	x	x	86*
CCOC(=O)c1ccccc1NC(=O)CSc1nc2ccccc2n1CC(=O)N1CCCC1	0	0	32*	-61	0	-17
CC1N=C2c3ccccc3N=C(SCc3cc(=O)n4cc(Cl)ccc4n3)N2C1=O (stereo unspecified)	1	x	25*	-51	2	x
Cc1nc2ccccc2n1CCc1nc2c3ccccc3nc(SCC#N)n2n1	3	1	39*	-1	0	-6
CC(=O)NC1=NN(C(C)=O)C(C)(CCS(=O)(=O)c2ccc(Br)cc2)S1 (stereo unspecified)	6.9*	0	x	x	-1	9
Cc1cc(N2CCN(S(=O)(=O)c3ccc(Cl)cc3)CC2)c2ccccc2n1	0	-8	-3	-9	6	85*
OCc1cn(-c2ccccc2)nc1-c1ccco1	-1	-4	-5	-1	5	-5
CCCN1CCCc2cc(CN(CCCN3CCOCC3)C(=O)Nc3ccc(OCC)cc3)ccc21	0	0	0	6	-16	65*
Cc1cc(/C=C2/SC(=S)N(c3cccc(Cl)c3)C2=O)c(C)n1-c1cccnc1	-2	x	-6	74*	12	x
CCN1C=CC(=C2C(=O)c3ccccc3C2=O)C=C1	-2	x	1	24	-12	x
COc1ccc([N+](=O)[O-])cc1N(CC(=O)NCCC1=CCCCC1)S(C)(=O)=O	-1	x	x	x	5	x
CCN(C(=O)CSc1nnc2c3ccccc3n(CC)c2n1)C1CCS(=O)(=O)C1 (stereo unspecified)	0	x	x	x	-3	x
Cc1[nH]c2ccccc2c1/C=N/NC(=O)C1CC1(c1ccccc1)c1ccccc1 (stereo unspecified)	0	x	x	x	9	x
C=CCOC(=O)C1=C(C)NC(C)=C(C(=O)OCC=C)C1c1cn(-c2ccccc2)nc1-c1ccco1	5.1*	x	x	x	-1	x
CCOc1cc(/C=C2\C(=O)N(c3ccc(C(N)=O)cc3)N=C2C)ccc1OC(=O)c1cccs1	-3	81*	-6	-7	11	8
O=C(c1cc2c(s1)-c1ccccc1S(=O)(=O)C2)N1CCN(Cc2ccccc2)CC1	-3	-4	-1	-11	-9	19
CC(=O)Nc1cc(OC(C)=O)c2nonc2c1OC(C)=O	0	-5	2	98*	96*	59*
COc1ccc(C2(CNC(=O)c3cccc([N+](=O)[O-])c3)CCOCC2)cc1	-1	x	x	x	-3	x
SMILES	GALR2 ag	CD11b adhes enh	S1P2 ag	S1P2 antag	GALR2 antag	Mac1 fbg inh
O=S(=O)(c1ccc(N2CCC(c3ccc(Cl)cc3)=N2)cc1)N(CCO)CCO	90*	-2	111*	-208	-40	5
Cc1cccc(S(=O)(=O)C(C#N)c2nc3ccccc3nc2N2CCOCC2)c1 (stereo unspecified)	-1	0	-3	5	-10	58*
O=C(NCc1cccnc1)/C(=C/c1ccc(-c2ccc(Cl)cc2)o1)S(=O)(=O)c1ccccc1	1	x	-5	54*	24	x
CCOC(=O)N1CCC(NC(=O)C2CCCN(Cc3nc(-c4cccc(Cl)c4)oc3C)C2)CC1 (stereo unspecified)	-1	-3	-2	61*	25	60*
CC(Oc1ccc(Cl)cc1Cl)C(=O)Nc1ccc(S(=O)(=O)Nc2cnc3ccccc3n2)cc1 (stereo unspecified)	-2	6	-8	-3	0	78*
CCOc1ccc(N=C(NN)c2ccc3ccccc3n2)cc1	-1	x	x	x	9	x
COCC(C)n1c(C)cc(C(=O)COC(=O)CN=C2NS(=O)(=O)c3ccccc32)c1C (stereo unspecified)	-1	x	x	x	3	x
Cc1[nH]n(-c2ccccc2)c(=O)c1C(c1ccccc1C(=O)O)c1c(C)[nH]n(-c2ccccc2)c1=O	-1	x	x	x	-6	x
